Source: PubChem
D3 antag – qHTS of D3 Dopamine Receptor Antagonist: qHTS; AID 652054, 2013; max response, negative = inhibition, %; D(3) dopamine receptor (Homo sapiens), P35462; 360,000 tested, 2.5% active; D3R cells, DiscoveRx beta-arrestin luminescence, antagonist mode; hits give low values; in the data active = max response below about -50%; inconclusive = no clear call, values can overlap the other calls
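Cells expressing the human receptor were seeded at 1500 cells/well, incubated overnight at 37 degrees C in 5% CO2, then exposed to library compounds with dopamine controls for 90 minutes at 37 degrees C before luminescent detection.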
D1 antagonist – Antagonist of Human D 1 Dopamine Receptor: qHTS. HEK293 TREx D1 cells, calcium flux, dopamine EC80; hits give low values. activity change, negative = inhibition, % at 10 µM. 360,000 tested, 3.2% active; in the data active = activity change below about -30%
Target sequence (P21728 whole entry, looked up): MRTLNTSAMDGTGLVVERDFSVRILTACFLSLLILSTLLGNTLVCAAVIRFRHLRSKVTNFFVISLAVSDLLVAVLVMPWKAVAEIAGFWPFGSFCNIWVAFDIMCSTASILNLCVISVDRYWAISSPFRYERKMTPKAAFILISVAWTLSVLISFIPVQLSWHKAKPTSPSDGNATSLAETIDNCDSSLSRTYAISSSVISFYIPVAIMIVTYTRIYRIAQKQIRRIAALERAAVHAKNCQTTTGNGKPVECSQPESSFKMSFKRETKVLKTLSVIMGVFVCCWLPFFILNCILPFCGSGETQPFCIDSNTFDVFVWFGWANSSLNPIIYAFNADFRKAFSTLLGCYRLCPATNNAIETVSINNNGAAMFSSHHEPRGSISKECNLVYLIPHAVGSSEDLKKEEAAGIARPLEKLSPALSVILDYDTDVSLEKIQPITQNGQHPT
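HEK293 T-REx cells expressing inducible, force-coupled D1 receptor; no-wash Ca dye, 30–90 min RT. Cmpd → 180 s read at 1 Hz → EC80 DA → 180 s read.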
D3 ag – qHTS of D3 Dopamine Receptor Agonist: qHTS. AID 652048, 2013. max activation, %. D(3) dopamine receptor (Homo sapiens), P35462. D3R DiscoveRx beta-arrestin cells, luminescence, 90 min. 410,000 tested, 0.58% active; in the data active = max activation above about 30%
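Agonist-mode cell screen: cells plated at 1500/well and incubated overnight at 37 °C, then exposed to library compounds for 90 min at 37 °C. Detection reagent was added for 30–60 min at room temperature, and luminescence was read.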
D1 PAM – Potentiators of Human D1 Dopamine Receptor: qHTS; HEK293 TREx D1 cells, calcium flux, dopamine EC20 potentiation; potentiation, % at 10 µM; 360,000 tested, 0.036% active; AID 504651, 2011; in the data active = potentiation above about 30%
BCR signal inh – qHTS Assay to Find Inhibitors of Chronic Active B-Cell Receptor Signaling; 340,000 tested, 0.05% active; Potency, µM (top dose mostly 46.1 µM), most hits filed as inhibitors; ABC-DLBCL IkBa-CBG/CBR reporter, luminescence ratio, 4 h; active = well fitted inhibition curve with a large enough effect in the signal ratio, with a control signal flat, not every such curve was filed as active; inconclusive = small, poorly fitted or top-dose-only effect, or effect the other way, or a change in a side signal; the % refers to the signal ratio
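TMD8 ABC-DLBCL cells carrying doxycycline-inducible green luciferase fused to IkappaBalpha plus unfused red luciferase were exposed to compounds (up to 46 uM) for 4 hrs at 37C. Activity came from the overlap-corrected green/red luminescence ratio.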
D1 agonist – Allosteric Agonists of the Human D1 Dopamine Receptor: qHTS; 360,000 tested, 1% active; HEK293 T-REx D1 cells, calcium flux, agonist mode; D(1A) dopamine receptor (Homo sapiens), P21728; activation, % at 2 µM; in the data active = activation above about 30%
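Agonism was scored from calcium flux recorded over 180 s (1 read/s) after pintool compound addition, following a 10-cycle baseline. Cells were inducible force-coupled HEK293 TREx D1, plated overnight at 30 C and loaded with no-wash calcium dye.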
Hits are given with their value; 0 = inactive; ? = inconclusive; - = no result given. Shown are actives, neighbours in structure and some others; about 6% of the full set was active somewhere.

SMILES	D3 antag	D1 antagonist	D3 ag	D1 PAM	BCR signal inh	D1 agonist
COC(=O)CCCC[C@@H]1O[C@H](CCc2ccccc2)Cc2[nH][nH]c(=O)c21	0	-	0	-	-	-
Cn1nc(C(=O)NCc2ccccc2Cl)c2c1-c1ccccc1SC2	-	-33	0	0	-	0
CCN1CCN(C(C(=O)NC2CCCC2)c2ccc(Cl)cc2)CC1 (stereo not given)	0	-38	0	0	0	0
CCCCN(C(C)=O)c1c(CC)nc2ccc(C(=O)NCc3cccs3)cn12	0	-	0	-	-	-
CCN1CCN(CCCNC(=O)c2cc3sccc3n2CC)CC1	0	0	0	0	?	0
O=C(N/N=C/c1ccc(Br)s1)c1c[nH]c2ccccc12	-55	0	0	0	?	0
COc1ccc(-c2[nH]c3c(c2-c2c(-n4cccc4)n(C)c(=O)[nH]c2=O)c(=O)[nH]c(=O)n3C)cc1F	-	0	0	0	-	0
O=c1c(Cl)c(Cl)cnn1Cc1nnc(-c2ccc(Cl)cc2)o1	-87	0	0	0	?	0
O=C(Nc1cccc(-n2cnnn2)c1)c1cc2ccccc2o1	0	0	0	0	0	0
O=[N+]([O-])c1cccc(NC(=S)NCCc2ccccc2)c1	-71	0	0	0	?	43
Cc1nc2[nH]onc2c2nccc(=O)c12	?	-39	0	0	0	0
Cc1ccc(NCc2ccccc2O)cc1	0	0	0	0	0	0
N#Cc1ccccc1OCc1cn(CC(=O)c2ccc(O)cc2)nn1	-73	-	0	-	-	-
CCN(CC)C(=O)Cn1c(=O)cc(C)c2c(C)nn(-c3cccc(Cl)c3C)c21	-	0	0	0	-	0
COC(=O)c1cccc(NC(=O)Nc2ccc(Cl)cc2Cl)c1	0	-43	0	0	0	0
COP(=O)(OC)OC(c1ccc(Cl)cc1)P(=O)(OC)OC (stereo not given)	-	-	84	-	-	-
CC1=NN(C(N)=S)C(=O)C1N=Nc1ccc(F)cc1 (stereo not given)	0	0	0	0	?	0
Cc1ccc(S(=O)(=O)NCC(=O)OCc2csc(-c3ccccc3)n2)cc1	0	0	0	0	?	0
N/C(=N\OC(=O)c1cc(Br)ccc1Cl)c1cccnc1	0	0	0	0	0	0
COc1ccc(OCc2ccc(-c3nc(C#N)c(NCc4ccc(F)cc4)o3)o2)cc1	-	0	0	0	-	0
COc1ccc(-n2c(SCC(=O)NCC3CCCO3)nc3c([nH]c4ccccc43)c2=O)cc1 (stereo not given)	0	-31	0	0	0	0
Cc1cc2c(s1)c1cnn(Cc3ccc(F)c(F)c3)c(=O)c1n2C	-	0	-	0	-	0
CCOc1ccccc1OCCCCN1CCCC1	-63	0	0	0	0	0
COc1cc(NC(=O)C(C)Oc2ccccc2)c(OC)cc1NC(=O)c1ccccc1 (stereo not given)	0	0	35.7	0	0	0
CCOc1ccc(Br)cc1/C=N/O	0	0	0	0	-	0
SMILES	D3 antag	D1 antagonist	D3 ag	D1 PAM	BCR signal inh	D1 agonist
COc1cc(/C=N/n2c(-c3cc(C)[nH]n3)n[nH]c2=S)cc(OC)c1OC	-51	0	0	0	0	0
Cc1onc(-c2c(F)cccc2Cl)c1C(=O)c1ccccc1O	0	-41	0	0	0	0
COc1ccccc1N=c1scc(-c2ccc(S(=O)(=O)N3CCCC3)cc2)n1C	-	-34.4	0	0	-	0
COc1cccc(C(=O)NC2CC3CCCC(C2)N3CC(=O)Nc2ccccc2)c1 (stereo not given)	-59	0	0	0	0	0
CCCCCCNS(=O)(=O)c1ccc(OC)c(OC)c1	0	0	32	0	0	0
CN(C)c1ccc(C(=O)N/N=C/c2ccccn2)cc1	0	-40	0	0	?	0
COc1ccc(CN(C(C)=O)c2cc(C)c([N+](=O)[O-])cc2OC)cc1OC	0	-	0	-	-	-
Cc1cccc2sc(N(CCN(C)C)C(=O)C3CCN(S(=O)(=O)c4cccs4)CC3)nc12	0	0	0	0	0	39
CCOC(=O)Nc1cc(OC)cc2ccc(C)nc12	0	-	0	-	-	-
Cn1nc(C(F)(F)F)c2cc(C(=O)Nc3ccc(F)cc3)sc21	0	0	0	0	?	0
C=C(C)n1c(=O)n(Cc2ccccc2C)c2ccccc21	0	0	0	0	0	93
CC(C)Nc1cc(N2CCN(C3CCCCC3)CC2)c2noc3c2c1C(=O)c1ccccc1-3	-	0	0	0	-	0
O=C(CSc1nc(C2CC2)nc2sc3c(c12)CCCC3)NCc1ccco1	-112.5	0	0	0	0	0
Nc1cc(Br)cc2c1[nH]c(=O)c1ccccc12	0	-	0	-	-	-
CC(C)(C)Nc1nc(NN)nc(NC(C)(C)C)n1	-80	0	0	0	0	0
COc1cc2c(cc1OC)CN(C(=O)/C=C/c1ccc(F)cc1)CC2	0	0	0	0	0	0
N#C/C(=C\c1ccc(N2CCOCC2)o1)C(=O)NCCc1ccccc1	0	0	0	0	0	124
Cc1cc(C)n(-c2ccc(C(=O)Nc3cc(S(=O)(=O)N(C)C)ccc3Cl)cc2)n1	0	-30.3	0	0	?	0
COc1ccc(F)cc1S(=O)(=O)N1CCC(C(N)=O)CC1	0	0	0	0	0	0
CCc1ccc(CN2CCN(C(=O)c3ccco3)CC2)cc1	0	0	69	0	0	0
COC(=O)C[C@H]1C[C@H]2c3cc(NC(=O)C4CCOCC4)ccc3O[C@H]2[C@H](CO)O1	0	-	0	-	-	-
